Among all 16,000 compounds or so, about 5,800 (36%) were called active. Not shown: some 23% with an inconclusive outcome. The call rests on the fitted dose curve; in most records, active means well fitted curve in the direction sought with a large enough effect; inconclusive means small, poorly fitted or top-dose-only effect, or effect the other way; inactive means no such curve, though single readings can be large or run the other way. Some of the results follow.
The compounds below were run against Cytochrome P450 2C19 (Homo sapiens) (UniProt P33261) (assay: Cytochrome panel assay with activity outcomes). Settings: recombinant CYP, pro-luciferin dealkylation, luminescence, p450-cyp2c19; series mostly up to 57.1 µM; activity, negative = inhibition: at the top concentration.
Sequence of Cytochrome P450 2C19 (Homo sapiens) (P33261 whole entry, looked up): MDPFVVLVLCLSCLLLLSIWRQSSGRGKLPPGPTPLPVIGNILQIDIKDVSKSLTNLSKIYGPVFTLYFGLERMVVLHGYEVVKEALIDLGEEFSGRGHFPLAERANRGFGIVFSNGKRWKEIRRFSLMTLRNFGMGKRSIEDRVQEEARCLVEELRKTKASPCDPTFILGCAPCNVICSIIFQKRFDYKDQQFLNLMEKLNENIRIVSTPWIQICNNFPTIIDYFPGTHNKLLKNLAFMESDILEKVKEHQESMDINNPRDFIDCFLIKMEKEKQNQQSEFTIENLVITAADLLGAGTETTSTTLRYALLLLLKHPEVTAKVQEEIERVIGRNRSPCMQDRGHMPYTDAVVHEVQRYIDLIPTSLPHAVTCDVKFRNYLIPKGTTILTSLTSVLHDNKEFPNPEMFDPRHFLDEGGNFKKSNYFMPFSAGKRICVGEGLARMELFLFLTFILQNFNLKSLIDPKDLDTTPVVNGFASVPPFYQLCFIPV
On the % scale 0 is the no-effect control and ±100 the full control effect.

AC50, inactive:
NCc1ccccc1CC(=O)N[C@@H]1C(=O)N2C(C(=O)O)=C(CSc3nnnn3CC(=O)O)CS[C@@H]12

AC50, active:
Clc1ccc(-c2cc3ccccc3[nH]2)cc1 3.16 µM
COc1ccc(CNc2ncnc3ccc(-c4ccc(C(=O)N(C)C)cc4)cc23)c(OC)c1 15.8 µM
Cc1ccc(-c2csc(N/N=C/c3ccco3)n2)cc1 7.94 µM
CC#CCOC(=O)c1c(C)nc2sc3c(c2c1N)CC[C@@H](O)C3 25.1 µM
CCCCC(=O)NC(Nc1cc(C)ccn1)(C(=O)OCC)C(F)(F)F (configuration not stated) 1.41 µM
CN(C)c1ccc(-c2nc3n(n2)C(c2cccnc2)C2=C(CC(C)(C)CC2=O)N3)cc1 (configuration not stated) 14.1 µM
O=C1Nc2ccc(F)cc2C12Nc1ccccc1-c1nnc(SCc3ccccc3F)nc1O2 (configuration not stated) 4.47 µM
COc1ccc(OCCn2c(C)c(/C=N/n3cnnc3)c3ccccc32)cc1 0.355 µM
COc1ccc(-c2nnn(CC(=O)NCCc3c[nH]c4ccccc34)n2)cc1OC 8.91 µM
COc1ccc2oc(=O)c(C(=O)Oc3ccc(NC(C)=O)cc3)cc2c1 15.8 µM
CCOC(=O)c1[nH]c2ccc(OC)cc2c1NC(=O)c1ccc2c(c1)OCO2 7.08 µM
CCOc1ccccc1Oc1coc2cc(OC)ccc2c1=O 2.82 µM
CN(C)S(=O)(=O)Oc1ccsc1C(=O)Nc1ccc(Cl)cc1 0.891 µM
COc1cc(NC(=O)c2ccccc2)c(OC)cc1NC(=O)CN1CCN(c2ccccn2)CC1 17.8 µM
Cc1ccn2c(NC(=O)c3ccccc3)c(-c3cccs3)nc2c1 17.8 µM
CCN(C(=O)CSc1nc2cc(C(=O)OC)ccc2c(=O)n1Cc1ccco1)c1cccc(C)c1 1.41 µM
COC(=O)c1ccc(C2C(Oc3ccccc3)C(=O)N2CCc2ccc(OC)c(OC)c2)cc1 (configuration not stated) 1.58 µM
O=C(c1cc(Br)ccc1O)c1cc(Br)ccc1O 0.2 µM
CCOc1cc(C2CC(=O)c3c(ccc4ccccc34)N2)ccc1O (configuration not stated) 5.01 µM
Cc1noc2ncnc(Oc3ccc4ccccc4c3)c12 7.08 µM
CCCCC1(C)Nc2ccccc2-c2nc3ccccc3n21 (configuration not stated) 0.708 µM
Cc1cccc(N(CC(=O)NC2CCCC2)C(=O)c2cc3cc4cccc(C)c4nc3s2)c1C 3.98 µM
O=C(N/C(=C/c1ccc(Br)cc1)c1nc2ccccc2[nH]1)c1ccco1 3.16 µM
CCOC(=O)c1c(NC(=O)CSc2nnnn2C)sc(C)c1C 10 µM
CCCCOC(=O)c1ccc(O)cc1 6.31 µM
CCOc1ccc(C(=O)Nc2ccccc2N2CCCC2)cc1 15.8 µM
O=C(c1ccncc1)N1CCC[C@@]2(CCN(c3ccccn3)C2)C1 6.31 µM
Cc1nc2nc(SCC(=O)NCc3ccco3)nn2c(C)c1Cc1c(F)cccc1Cl 15.8 µM
COc1ccccc1/C=C/C=N/N1CCN(Cc2cccc3ccccc23)CC1 14.1 µM
FC(F)(F)c1ccc(N2CCOCC2)c(Nc2nc3ccccc3n3cnnc23)c1 3.55 µM
Cc1nc(S(=O)(=O)N(C)c2ccccc2)c(C#N)c(C)c1Cl 6.31 µM
COC(=O)C1C(=O)C2=C(CC1C)NC(=O)CC2c1cccc(C)c1 (configuration not stated) 11.2 µM
Cn1sc(NC(=O)c2ccccc2Cl)nc1=O 14.1 µM
FC(F)(F)c1ccccc1-c1cncnc1NCc1cccnc1 2.51 µM
C=CCn1c(SCC(=O)Nc2c(C)n(C)n(-c3ccccc3)c2=O)nc2sc(C)c(-c3ccccc3)c2c1=O 15.8 µM
COc1cccc(-c2nccc(N(C)Cc3ccco3)n2)c1 5.01 µM
CSc1nsc(SCc2ccc(Cl)cc2)n1 0.447 µM
COc1cc(O)oc1C=Nc1ccc(Cl)cc1 6.31 µM
CSc1nc(N)nc(-c2cccs2)c1C#N 7.94 µM
CC(C)CC(c1nnnn1C(C)C)N1CCN(c2ccccc2)CC1 (configuration not stated) 5.01 µM
COc1ccccc1CN1C(=O)c2ccncc2C1=O 14.1 µM
N#Cc1c(N2CCN(C(=O)c3ccccc3Cl)CC2)nc(-c2ccccc2)c2c1CCCC2 3.98 µM
Cc1ccccc1Cn1cc(NC(=O)CSc2nc3c(c(C(F)(F)F)n2)CCc2ccccc2-3)cn1 3.98 µM
Oc1cccc(-c2nc3c4c(ncn3n2)-c2ccccc2CC42CCCC2)c1 25.1 µM
COc1ccccc1CCn1c(=O)c(-c2ccccc2)nc2cncnc21 0.631 µM
O=C(NC(N1CCCC1)C(Cl)(Cl)Cl)c1ccccc1 (configuration not stated) 7.94 µM
Cc1ccccc1-c1cc(Nc2ccc(F)cc2)ncn1 0.631 µM
COC(=O)[C@@]1(Cc2ccccc2)[C@H]2c3cc(C(=O)N4CCCC4)[nH]c3C[C@H]2CN1C(=O)c1ccccc1 0.501 µM
COc1ccc(-n2nnnc2-c2cn(C)nc2C(F)(F)F)cc1 2.24 µM

activity, negative = inhibition, inactive:
O=C(NNC(=O)c1cc2cc3ccccc3nc2s1)c1cccc(C(F)(F)F)c1 -4.56%
Cc1ccc(C(=O)N/N=C/c2sc(=O)n(Cc3cccc(C(=O)O)c3)c2Cl)cc1 7.1%
Nc1ccc(N=Nc2c(S(=O)(=O)O)cc3ccccc3c2S(=O)(=O)O)cc1 1.46% [at 11.4 µM]
C#CCCCO/N=C1/[C@H]2O[C@@H]2[C@@H](O)[C@H]2[C@H]1CCn1c(=O)n([C@@H](CC)c3ccccc3)c(=O)n12 -6.75% [at 11.4 µM]
Cc1ccc(CNC(=O)CCNS(=O)(=O)c2ccc3c(c2)c(=O)n(C)c(=O)n3C)cc1 -15.8%
CCOC(=O)NNc1nncc2ccccc12 -27.7% [at 25.6 µM]
CC(N)=O 18.4%
O=C(O)c1cc(=O)c2c(OCC(O)COc3cccc4oc(C(=O)O)cc(=O)c34)cccc2o1 -4.86% [at 25.6 µM]
CC(=O)N[C@@H](Cc1c[nH]c2ccccc12)C(=O)OCc1cc(C(F)(F)F)cc(C(F)(F)F)c1 -35.8%
CCN(CC)Cc1c(O)ccc2c(=O)c(Oc3ccccc3OC)coc12 -9.67%
O=C1C(C2=NC(C(=O)O)C3C(=O)N(c4ccc(Cl)cc4)C(=O)C23)=C(O)c2ccccc21 (configuration not stated) 19.4%
Cc1cc(NC(=O)CCCC(=O)OCC(F)(F)C(F)F)cc(C)c1C(=O)O -60.4%
COC(=O)[C@@H]1C[C@H]1[C@@H](NC(=O)c1cnccn1)c1ccccc1 -35%
COC(=O)[C@H]1C[C@@H]1[C@H](NC(=O)c1cnccn1)c1ccccc1 -34.9%
C[C@@]1(C(=O)O)NCCc2cc(O)c(O)cc21 -18.6%
O=S(=O)(c1ccccc1)N1CCC2(CC1)CN(c1ncccn1)C2 15.6%
CS(=O)(=O)N1CCC2(CC1)CN(c1ncccn1)C2 13.9%
CO[C@@H]1COC(=O)[C@H]2CCCN2C(=O)[C@@H](C)COC(=O)C/C=C\[C@H]1C 91.7% [at 11.4 µM]
Cl/C(=C\n1cncn1)c1ccc(Cl)cc1Cl -25%
CO[C@H]1COC(=O)[C@H](C)NC(=O)C/C=C\[C@@H](C)[C@@H](NS(=O)(=O)c2ccc(C)cc2)COC(=O)C/C=C\[C@@H]1C 24.1% [at 11.4 µM]
S=C(Nc1ccc2c(c1)Cc1ccccc1-2)Nc1ccc2c(c1)Cc1ccccc1-2 -8.36% [at 11.4 µM]
CN(C)Cc1ccccc1-c1cncnc1NCc1cccnc1 -37%
Cc1noc(C)c1-c1cncnc1NCc1ccccc1 -36.3%
Cc1nc(N=Nc2ccc(S(=O)(=O)O)cc2S(=O)(=O)O)c(COP(=O)(O)O)c(C=O)c1O -12.3%
COc1ncc2nc(-c3cccc(C#N)c3)c(=O)n(CCC#N)c2n1 -0.249%
N#Cc1ccccc1-c1cncnc1NCc1cccnc1 -41.6%
Cc1cnc(CNc2ncncc2-c2ccccc2CN(C)C)cn1 -14.6%
CC(=O)NCCNc1ncncc1-c1ccccc1C -36.2%
Cc1cnc(CNc2ncncc2-c2ccccc2C#N)cn1 -25.8%
CN1CCN(c2nc3c(c(=O)n(C)c(=O)n3C)n2C)CC1 -9.69% [at 11.4 µM]
COC(=O)CNC(=O)CCCCC(=O)NCC(=O)OC -2.61%
Cc1nc2sccn2c(=O)c1Cl -25.7%
CC(=O)OC[C@@H]1O[C@@H](O/N=C2/C[C@@H](O)[C@@H](O)[C@@H]3[C@H]4C(=O)N(c5ccc(F)cc5F)C(=O)[C@@H]4CC[C@H]23)[C@H](OC(C)=O)[C@H](OC(C)=O)[C@@H]1OC(C)=O -9.07% [at 11.4 µM]
O=C(c1ccco1)N1CCC2(CCN(Cc3ccncc3)CC2)CC1 -37.6%
O=C(c1cccc(F)c1)N1CCC2(CC1)CN(Cc1ccccc1)C2 -38.8%
N#Cc1ccc(CN2CCCC3(CCN(C(=O)c4cccc(F)c4)CC3)C2)cc1 -33.4%
O=C(c1cccc(F)c1)N1CCC2(CCCN(Cc3cc(C(F)(F)F)cc(C(F)(F)F)c3)C2)CC1 -21.3%
O=C(c1ccco1)N1CCC2(CCCN(Cc3ccccc3)C2)CC1 32.8%
O=C(c1cccc(F)c1)N1CCC2(CCCN(Cc3ccccc3)C2)CC1 -17%
O=C(O)c1ccc2c(c1)C(=O)N(C(Cc1ccc(O)cc1)C(=O)O)C2=O (configuration not stated) -26.8%
CC(C)CO/N=C1/C[C@@H](O)[C@@H](O)[C@@H]2[C@@H]3C(=O)N(C[C@@H]4CCCO4)C(=O)[C@H]3CC[C@@H]12 -18.3% [at 11.4 µM]
CC(C)CO/N=C1/[C@H]2O[C@@H]2[C@@H](O)[C@H]2[C@H]1CCn1c(=O)n(-c3ccccc3)c(=O)n12 15.7% [at 11.4 µM]
O=C(Nc1ccccc1)N1CC2(CCN(C(=O)c3cc(C(F)(F)F)cc(C(F)(F)F)c3)CC2)C1 22.7%
COc1c(F)c(F)c(C(=O)O)c(Nc2ccc(C)cc2)c1F -14.2%
COCC(=O)N1CCC2(CC1)CCN(C(=O)Nc1cccc(F)c1)CC2 -28.3%
CCOC(=O)NNC1CC(=O)N(c2ccc(OC)cc2)C1=O (configuration not stated) 21.8%
CC(=O)Nc1ccc(N2C(=O)CC(c3ccccc3)CC2=O)cc1 0.0834%

Source: PubChem BioAssay AID1851 (National Center for Advancing Translational Sciences (NCATS), 2009)
